Screening data: PubChem, The Scripps Research Institute Molecular Screening Center
Hits are enriched below; roughly 2.4% of the tested compounds scored in any of these assays.
CHO-K1 Ca PAM: M1 PAM counterscreen hit in parental CHO-K1 cells; AID 602247; ATP EC20, Fluo-8 calcium fluorescence; 0% at ATP EC20, 100% at ATP max; activation, % at 3 µM; actives 0.02% (n = 360,000);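 active means activation above the run cutoff, the mean activation of all test compounds plus 3 SD, cut at about 40% in these data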;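 further: peak over basal fluorescence ratio in a 140 s read after ATP addition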
M1 antag: human CHRM1 antagonism | P11229 | CHO-K1 hM1, Fluo-8 calcium fluorescence, ACh EC80 antagonist | inhibition, % at 3 µM | actives 1.3% (n = 360,000);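 active means percent inhibition above its own plate's cutoff, namely the mean of that plate's compound wells plus 3 SD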;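 further: peak over basal fluorescence ratio during 140 s after agonist addition; 0% = ACh EC80 plus DMSO and 100% = DMSO alone without agonist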
Target sequence (P11229 whole entry, looked up): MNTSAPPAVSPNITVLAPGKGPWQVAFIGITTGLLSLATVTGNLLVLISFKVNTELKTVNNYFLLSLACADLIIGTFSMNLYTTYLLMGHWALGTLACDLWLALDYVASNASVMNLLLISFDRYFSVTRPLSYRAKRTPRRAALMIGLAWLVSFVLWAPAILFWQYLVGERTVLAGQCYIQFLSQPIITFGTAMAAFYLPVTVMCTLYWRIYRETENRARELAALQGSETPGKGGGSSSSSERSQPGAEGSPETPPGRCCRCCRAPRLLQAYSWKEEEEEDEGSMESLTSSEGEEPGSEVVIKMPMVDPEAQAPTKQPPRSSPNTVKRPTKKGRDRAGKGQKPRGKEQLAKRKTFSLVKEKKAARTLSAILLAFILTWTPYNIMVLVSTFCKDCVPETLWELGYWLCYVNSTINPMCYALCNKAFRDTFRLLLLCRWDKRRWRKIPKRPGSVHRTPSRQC
CHRM1 agonist: activates human CHRM1 receptor. AID 588814. activation, % at 3 µM. P11229. actives 0.33% (n = 360,000). CHO-K1 hM1, Fluo-8 calcium fluorescence, agonist mode; 0% DMSO, 100% acetylcholine EC100;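 active means activation above the run's mean compound activation plus 3 SD, cut at about 16% in these data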;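 further: peak over basal fluorescence ratio within a 140 s kinetic read after compound addition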
M1 PAM: positive allosteric modulators of human M1 muscarinic receptor. actives 0.088% (n = 360,000). CHO-K1 hM1, Fluo-8 calcium fluorescence, ACh EC20; 0% = ACh EC20, 100% = maximal ACh. P11229. activation, % at 3 µM; in the data active means activation above about 19%, passing the limit was not always enough
CHO-K1 Ca ag: counter-screen for M1 agonists: effect in parental CHO-K1 cells; Fluo-8 calcium fluorescence; scaled to maximal ATP response, vehicle zero; activation, % at 3 µM; actives 0.48% (n = 360,000); in the data active means activation above about 15%;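 further: untransfected CHO-K1 host cells lacking M1 receptor as counterscreen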
CHO-K1 Ca antag: nonselective inhibitor or artifact in parental CHO-K1 cells; AID 602250; ATP-induced calcium, Fluo-8 fluorescence; inhibition, % at 3 µM; actives 0.6% (n = 360,000);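 active means inhibition above a per-plate cutoff, the plate's mean sample inhibition plus 3 SD, cut at about 24% in these data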;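 further: 0% = DMSO plus EC80 ATP and 100% = DMSO alone without ATP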
* = called active by the depositor.

SMILES	CHO-K1 Ca PAM	M1 antag	CHRM1 agonist	M1 PAM	CHO-K1 Ca ag	CHO-K1 Ca antag
O=C(C1CCC(CNS(=O)(=O)c2cccs2)CC1)N1CCN(c2ccc(Cl)cc2)CC1 (stereo not given)	19.0	5.9	-0.3	0.4	15.9*	-2.5
CCC(C)C1Nc2ccc(C(=O)NCCc3ccc(OC)c(OC)c3)cc2NC1=O (stereo not given)	-4.7	3.1	-3.6	-3.1	1.6	7.8
CCOC(=O)N1CCN(Cc2c(O)ccc3ccccc23)CC1	-6.7	-4.9	3.9	2.5	16.0*	-3.5
CCC1CCCCN1CCCNC(=O)C1CCC(CNS(=O)(=O)c2c(C)cc(C)cc2C)CC1 (stereo not given)	-17.7	62.7*	-6.4	-21.4	-0.4	24.5*
CC1CCN(Cc2ccc(NC(=O)C3CCN(c4nnc(-n5cccc5)s4)CC3)cc2)CC1	5.8	97.3*	-14.0	-34.9	0.0	-6.2
N=c1c2ccccc2nc2n1CCCCC2	-9.6	3.2	-8.9	-17.8	-0.1	33.6*
Cn1c(=O)c2c(nc(SCCN3CCCCC3)n2Cc2ccccc2)n(C)c1=O	9.1	39.1*	-5.9	-16.6	0.2	-8.1
CN(C/C=C/c1ccccc1[N+](=O)[O-])Cc1ccccc1	-1.4	55.3*	-9.6	-29.7	-0.2	-6.2
Cc1ccc(NC(=O)c2ccccc2NS(=O)(=O)c2ccc(F)cc2)cc1S(=O)(=O)N1CCCCC1	-4.3	12.8	0.7	-6.4	12.4	26.1*
O=C(Nc1ccccc1C(F)(F)F)C(O)(c1ccccc1)C1CCCCC1 (stereo not given)	-9.0	7.3	-9.0	-11.6	0.0	-8.7
CSCCC(NS(=O)(=O)c1ccccc1)C(=O)OCc1cc(=O)oc2cc(O)ccc12 (stereo not given)	-13.2	8.1	-5.5	-5.7	2.3	-1.1
COc1cc(OC)cc(C(=O)Nc2nc(CC(=O)NC(C)c3ccccc3)cs2)c1 (stereo not given)	2.2	21.6	-4.5	-11.3	3.6	18.8
O=C(Nc1ccc(Cl)cc1)N1CCC(c2nc(-c3ccc(F)cc3)no2)CC1	-11.9	57.9*	-3.5	-33.2	12.5	15.6
C[C@@H]1CCCCCCCCCCC1=O	-21.4	-10.5	-2.5	8.6	-0.7	1.9
COc1ccc(CN(C(=O)Cc2c[nH]c3ccccc23)C(C(=O)NC2CCCCC2)c2ccc(C)o2)cc1 (stereo not given)	4.8	14.3	-6.9	-10.1	1.6	-1.3
C#CCN(CC(=O)OCC)S(=O)(=O)CCNC1CC1	-9.4	7.7	-3.2	-10.2	0.1	-3.1
CCN1CCN(c2ccc(NC(=O)c3cccc(S(=O)(=O)N4CCCC4)c3)cc2)CC1	16.3	74.3*	-7.1	-28.1	0.7	-1.9
COc1cccc(C(O)c2nc(-c3cccc(CO)c3)cs2)c1 (stereo not given)	19.1	-6.0	1.6	-0.6	2.8	-4.2
Cc1cc(C)c(C#N)c(SCC(O)COc2ccc(Br)cc2)n1 (stereo not given)	-4.9	61.3*	-10.4	-32.8	4.3	-3.1
Cc1cccnc1C(NC(=O)C1CCN(Cc2ccc(Oc3ccccc3)cc2)CC1)c1ccccc1 (stereo not given)	1.5	26.9*	-8.8	-20.2	0.5	0.5
CC[C@@H](C)[C@@H]1CN([C@@H](C)CN2CCC[C@H]2CN2C(N)=NC[C@@H]2Cc2ccccc2)C(=N)N1CCCC1CCCC1	-14.0	76.0*	-10.4	-31.2	0.1	-7.5
COc1cccc(CC2(CO)CCN(CC3=CC[C@H]4C[C@@H]3C4(C)C)CC2)c1	12.2	36.3*	-6.1	-23.5	14.8	-6.8
C#CCOCCOCCOCCNc1nc(N2CCN(C(=O)CCCCCCCCCCNC(=O)[C@H]([C@@H](C)CC)n3cc(CCCCCN)nn3)CC2)nc(N2CCN(C(=O)CCCCCCCCCCNC(=O)[C@H](CCCCN)n3cc(CCCC(=O)O)nn3)CC2)n1	6.5	3.3	18.2*	-8.5	6.0	-10.4
CCN(CC)c1ccc(C2C(C(=O)OC(C)C)C(=O)CC(C)(O)C2C(=O)OC(C)C)cc1 (stereo not given)	5.0	29.9*	-0.9	-9.2	3.2	6.8
Cc1cc(Cl)c(C)c(S(=O)(=O)N2CCN(CC(=O)N3CCOCC3)CC2)c1Cl	1.2	21.8	-2.4	-5.9	0.0	1.4
